# Screening data deposited in PubChem BioAssay by National Center for Advancing Translational Sciences (NCATS).
# Cruzain noTriton: blocks cruzain activity in detergent-free assay; P25779; purified cruzain, Z-FR-AMC fluorescence, no detergent; Potency, µM, for the others: max response, negative = inhibition, hits mostly inhibitors; actives 2.3% (n = 200,000);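 note: plate controls were enzyme without inhibitor for no effect and buffer without enzyme for full effect; nearly all actives have a fitted effect of over 40% in size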
# Target sequence (P25779 123-467 limits assumed): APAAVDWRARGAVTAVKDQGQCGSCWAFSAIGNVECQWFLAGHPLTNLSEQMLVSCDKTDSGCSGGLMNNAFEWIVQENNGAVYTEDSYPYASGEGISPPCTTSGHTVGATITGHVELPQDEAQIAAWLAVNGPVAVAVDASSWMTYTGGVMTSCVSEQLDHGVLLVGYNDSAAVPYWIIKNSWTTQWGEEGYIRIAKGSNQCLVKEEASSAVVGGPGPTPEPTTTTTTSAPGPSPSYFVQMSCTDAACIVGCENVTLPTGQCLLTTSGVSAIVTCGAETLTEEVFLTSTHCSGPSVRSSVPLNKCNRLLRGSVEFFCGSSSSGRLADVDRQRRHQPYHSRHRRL
#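 Purified cruzain at 1.5 nM, pre-incubated 15 min with compound at room temperature in 100 mM sodium acetate pH 5.5, 5 mM DTT, 0.00005% Triton X-100. Reaction started with 2 uM Z-FR-AMC; AMC fluorescence increase over 60 s gives rate.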
# Cruzain Triton: blocks cruzain activity in presence of Triton detergent. P25779. Potency, µM, inactives show max response, negative = inhibition, usual class: inhibitors. actives 0.43% (n = 200,000). purified cruzain, Z-FR-AMC fluorescence, 0.01% Triton;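 note: plate controls were neutral wells for no effect and buffer without enzyme for full effect; nearly all actives have a fitted effect of over 40% in size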
#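 Purified cruzain (1.5 nM final) was preincubated with compounds for 15 min at room temperature in 100 mM sodium acetate pH 5.5, 5 mM DTT, 0.01% Triton X-100. Reaction started with 2 uM Z-FR-AMC; AMC fluorescence change over 60 s gave activity.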
# Numbers without * were called inactive; u = inconclusive. Only some compounds are listed: those with a hit (about 2.6% of all), similar ones and a draw of the others. Calls come from the whole dose curve; as a rule, active = well fitted curve in the direction sought with a large enough effect; inconclusive = small, poorly fitted or top-dose-only effect, or another doubt; inactive = no such curve, though single readings can be large; an effect the other way counts as inactive or inconclusive. Potency is the fitted concentration of half-maximal effect.
SMILES,Cruzain noTriton,Cruzain Triton
Cc1nc(N2CCCC2)c2c(C(=O)N3CCN(c4ccc(F)cc4)CC3)c(C)oc2n1,-4%,3%
CSc1ccc(C2c3[nH]c4ccccc4c3CCN2C(=O)CCC2CCCC2)cc1 (stereo not given),10µM*,2%
Cn1c(=O)oc2cc(S(=O)(=O)Nc3ccc4c(c3)OCO4)ccc21,32µM*,2%
CCN(CCCNC(=O)c1cc2cc3ccc(OC)cc3nc2s1)c1cccc(C)c1,u,-11%
O=C(Nc1ccc2nc(SCC(=O)N3CCc4ccccc43)sc2c1)c1ccc(F)cc1,2%,-2%
CN(C)c1ccc(NC(=O)/C=C/c2ccccc2Cl)cc1,-15%,-4%
COc1ccc(C(=O)Nc2ccc(-c3cc4ccccc4oc3=O)c(C)c2)cc1Br,25µM*,-20%
Cc1nc(NC2CCCCC2)c2nc(-c3ccccc3)n(CCN3CCCC3)c2n1,-4%,-1%
COc1ccc(-c2cc3ccc(O)c(CN4CCCC(C)C4)c3oc2=O)cc1OC (stereo not given),-5%,0%
COc1ccc(CNC(=O)c2sc3nc4n(c(=O)c3c2C)CCCC4)cc1,5%,-4%
CCOc1ccccc1Nc1nnc(-c2cc3cc(OC)ccc3oc2=O)s1,-1%,1%
O=C(CSc1nc2c([nH]c3ccccc32)c(=O)n1-c1ccc(F)cc1)NCc1ccccc1,12%,1%
CCOC(=O)N1CCC(NC(=O)c2ccc3c(c2)N(Cc2cc(C)ccc2C)C(=O)c2ccccc2S3(=O)=O)CC1,u,-2%
Cn1nc(-c2ccccc2)c(COC(=O)c2cccc(Cl)c2)c1S(=O)(=O)c1ccccc1,25µM*,2%
COC(=O)c1ccc(Cl)cc1NC(=O)N(C)CCc1c(C)nn(C)c1C,-4%,-1%
Cc1ccc(CSc2sc(C(=O)c3ccccc3)c(N)c2C#N)cc1,20µM*,-1%
COc1ccc(N=Nc2nc(-c3ccccc3)c(-c3ccccc3)[nH]2)cc1,25µM*,-2%
CC(C)c1ccc(OCC(=O)NCCS(=O)(=O)N2CCN(c3ccc(F)cc3)CC2)cc1,8%,0%
COc1ccc(C)cc1NC(=O)C(OC(=O)c1ccc(Cl)c(S(=O)(=O)N(C)c2ccccc2)c1)c1ccccc1 (stereo not given),10µM*,3%
c1ccc(Nc2ncncc2-c2ccc3c(c2)OCO3)cc1,3%,-1%
CCC(C)C(=O)Nc1nc(C)c(-c2csc(Nc3cc(OC)ccc3OC)n2)s1 (stereo not given),-20%,-6%
CCCC1=NN2C(=N)/C(=C\c3cc(C)n(-c4cccc(C)c4)c3C)C(=O)N=C2S1,u,-10%
Cc1cc2cc(CN(Cc3cccs3)C(c3nnnn3C(C)(C)C)C(C)C)c3nnnn3c2cc1C (stereo not given),7.9µM*,-2%
COC(=O)c1ccc(CSc2nc3scc(-c4cccs4)c3c(=O)[nH]2)o1,16µM*,-7%
COc1ccccc1N1CCN(C(=O)Nc2ccc([N+](=O)[O-])cc2)CC1,-9%,-10%
SMILES,Cruzain noTriton,Cruzain Triton
O=C1NC(=O)/C(=C/c2ccccc2Oc2ccc(Cl)cc2)S1,20µM*,2%
Cc1ccc(C(=O)NC(NC(=S)Nc2ccc(S(N)(=O)=O)cc2)C(Cl)(Cl)Cl)cc1 (stereo not given),-4%,-17%
COc1ccc(OC)c(/C=C(\C#N)c2nc(-c3ccc(F)cc3)cs2)c1,-5%,0%
Cc1ccc(C2c3c(-c4ccccc4O)n[nH]c3C(=O)N2CCc2ccccc2)cc1 (stereo not given),u,-11%
CS(=O)(=O)Nc1cccc(-c2ccc3ncnc(N4CCOCC4)c3c2)c1,-2%,-6%
Cc1oc(C)c2c(=O)cc(-c3ccc4c(c3)OCO4)cc(OC(=O)c3ccccc3Br)c12,16µM*,-9%
O=C(Cn1c(=O)oc2cc(Cl)ccc21)Nc1cccc(C(F)(F)F)c1,-1%,-6%
CSCCC(NC(=O)c1ccccc1)C(=O)Nc1ccc(C)cc1 (stereo not given),-18%,0%
Cc1c(C(=O)N/N=C/c2ccc(N(C)C)cc2)[nH]c2ccc(Cl)cc12,10µM*,-10%
COc1ccc(/C=C2\N=C(C)N(c3ccc(C(=O)O)cc3)C2=O)cc1OC,-8%,-10%
CCOC(=O)c1[nH]c2ccccc2c1NC(=O)c1c(F)cccc1F,5%,2%
CCc1c(C)c2cc(Cl)c(O)c(CN3CCCCC3)c2oc1=O,u,32µM*
CNC(=S)N/N=C/c1cccc(OCc2ccccc2F)c1,u,-10%
CC(/C=N\N1CCN(c2ccc(Cl)cc2)CC1)=C\c1ccccc1,7.9µM*,-6%
CCc1ccc2occ(CC(=O)Nc3c(C(=O)Nc4ccc(C)cc4)oc4ccccc34)c2c1,-13%,0%
COc1cc(C2CC(=O)N(CC(=O)Nc3ccccc3F)c3ccccc3S2)cc(OC)c1OC (stereo not given),u,-6%
CCOC(=O)C1CCCN(C(=O)c2ccc([N+](=O)[O-])c(C)c2)C1 (stereo not given),4%,-1%
CCN(CC)CCCNC(=S)N1CCn2c(nc3ccccc32)C1,-4%,13µM*
COC(=O)c1ccc2c(c1)c(C#Cc1ccccc1)c(-c1ccccc1)n2C,18µM*,-3%
O=C(Nc1nc(-c2ccccc2)c(-c2ccccc2)s1)c1ccc(S(=O)(=O)N2CCCCC2)cc1,4µM*,1%
Cc1[nH]nc(-c2ccc(OCc3cnn(-c4ccccc4)c3)cc2O)c1Oc1ccc(F)cc1,u,8%
COC(=O)C/C=C/[C@@H](C)[C@H](NC(=O)OCC(Cl)(Cl)Cl)c1cccc(OC)c1,6%,0%
Cc1ccc(CN2C(=O)c3ccccc3Sc3ccc(C(=O)NC4CCCCC4)cc32)cc1,u,0%
COc1ccc(CCNC(=O)c2ccc(Cn3c(=O)c4ccccc4n(Cc4cccc(F)c4)c3=O)cc2)cc1OC,-4%,-2%
COc1cc(OC)c(NC(=O)Nc2nnc(N(C)C3CCCCC3)s2)cc1Cl,6%,-4%
SMILES,Cruzain noTriton,Cruzain Triton
COc1ccc(Cl)cc1NC(=O)CSc1nccn1Cc1ccco1,-4%,-4%
Cc1c(NC(=O)CSc2ccc(Cl)cc2)cccc1-c1nc2cc(Cl)ccc2o1,25µM*,-1%
Cc1cc(C)cc(NC(=O)CSCc2cc(=O)c3ccc(C)c(C)c3[nH]2)c1,-3%,1%
O=C(CSc1ccccc1)Nc1ccc(N2CCN(c3ccccc3)CC2)c(F)c1,13µM*,9%
COCCCN(C(C)=O)c1nc(-c2ccccc2)cs1,10%,-3%
CCOC(=O)c1cc(-c2ccccc2)sc1NC(=O)CSc1nncs1,29%,-10%
CCc1cccc(C)c1NC(=O)CSc1nc2ccc(N3C(=O)c4ccccc4C3=O)cc2s1,u,5%
O=c1oc2cc(OCc3c(F)cccc3Cl)ccc2cc1-c1ccccn1,23%,0%
CC(C)c1ccc(-c2noc(SCC(=O)N3CCCCC3)n2)cc1,11%,0%
CCn1c(SCC(=O)Nc2sc3c(c2C#N)CCCC3)nnc1-c1ccncc1,u,-10%
Cc1ccc(O)c(/C=N/NC(=O)c2[nH]ncc2Br)c1,4%,-6%
